Assays:
[1] = molecular target: T1, Tyrosine-protein kinase Mer (Homo sapiens) (UniProt Q12866); details: at 1 µM
T1 sequence (whole entry): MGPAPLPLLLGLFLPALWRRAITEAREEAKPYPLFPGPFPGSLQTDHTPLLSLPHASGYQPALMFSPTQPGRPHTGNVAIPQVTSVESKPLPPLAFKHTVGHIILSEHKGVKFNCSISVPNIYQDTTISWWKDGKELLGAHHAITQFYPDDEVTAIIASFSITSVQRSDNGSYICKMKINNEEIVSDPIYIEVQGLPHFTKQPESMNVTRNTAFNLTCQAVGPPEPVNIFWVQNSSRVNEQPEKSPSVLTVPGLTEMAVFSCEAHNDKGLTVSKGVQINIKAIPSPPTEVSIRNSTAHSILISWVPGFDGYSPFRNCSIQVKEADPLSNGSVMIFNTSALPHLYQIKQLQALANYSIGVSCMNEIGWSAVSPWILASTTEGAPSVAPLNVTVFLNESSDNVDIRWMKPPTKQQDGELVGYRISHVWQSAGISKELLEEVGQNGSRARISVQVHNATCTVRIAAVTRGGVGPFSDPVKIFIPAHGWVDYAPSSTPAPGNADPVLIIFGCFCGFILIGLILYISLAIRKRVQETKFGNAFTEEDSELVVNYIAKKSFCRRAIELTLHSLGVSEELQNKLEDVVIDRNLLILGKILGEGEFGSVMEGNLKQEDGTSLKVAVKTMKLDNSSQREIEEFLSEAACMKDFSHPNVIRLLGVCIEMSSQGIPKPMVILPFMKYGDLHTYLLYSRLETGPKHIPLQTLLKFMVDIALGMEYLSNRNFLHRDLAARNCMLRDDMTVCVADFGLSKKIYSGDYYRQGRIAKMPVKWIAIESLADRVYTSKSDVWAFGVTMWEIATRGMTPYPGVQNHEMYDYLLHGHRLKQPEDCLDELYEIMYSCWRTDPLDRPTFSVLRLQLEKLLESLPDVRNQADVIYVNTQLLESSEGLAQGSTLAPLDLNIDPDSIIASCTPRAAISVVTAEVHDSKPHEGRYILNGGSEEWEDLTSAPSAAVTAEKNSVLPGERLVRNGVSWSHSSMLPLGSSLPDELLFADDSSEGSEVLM

[2] = molecular target: T1, Tyrosine-protein kinase Mer (Homo sapiens); details: at 10 µM
[3] = molecular target: Hepatocyte growth factor receptor (Homo sapiens) (UniProt P08581); details: at 1 µM
Sequence of Hepatocyte growth factor receptor (Homo sapiens) (P08581 whole entry): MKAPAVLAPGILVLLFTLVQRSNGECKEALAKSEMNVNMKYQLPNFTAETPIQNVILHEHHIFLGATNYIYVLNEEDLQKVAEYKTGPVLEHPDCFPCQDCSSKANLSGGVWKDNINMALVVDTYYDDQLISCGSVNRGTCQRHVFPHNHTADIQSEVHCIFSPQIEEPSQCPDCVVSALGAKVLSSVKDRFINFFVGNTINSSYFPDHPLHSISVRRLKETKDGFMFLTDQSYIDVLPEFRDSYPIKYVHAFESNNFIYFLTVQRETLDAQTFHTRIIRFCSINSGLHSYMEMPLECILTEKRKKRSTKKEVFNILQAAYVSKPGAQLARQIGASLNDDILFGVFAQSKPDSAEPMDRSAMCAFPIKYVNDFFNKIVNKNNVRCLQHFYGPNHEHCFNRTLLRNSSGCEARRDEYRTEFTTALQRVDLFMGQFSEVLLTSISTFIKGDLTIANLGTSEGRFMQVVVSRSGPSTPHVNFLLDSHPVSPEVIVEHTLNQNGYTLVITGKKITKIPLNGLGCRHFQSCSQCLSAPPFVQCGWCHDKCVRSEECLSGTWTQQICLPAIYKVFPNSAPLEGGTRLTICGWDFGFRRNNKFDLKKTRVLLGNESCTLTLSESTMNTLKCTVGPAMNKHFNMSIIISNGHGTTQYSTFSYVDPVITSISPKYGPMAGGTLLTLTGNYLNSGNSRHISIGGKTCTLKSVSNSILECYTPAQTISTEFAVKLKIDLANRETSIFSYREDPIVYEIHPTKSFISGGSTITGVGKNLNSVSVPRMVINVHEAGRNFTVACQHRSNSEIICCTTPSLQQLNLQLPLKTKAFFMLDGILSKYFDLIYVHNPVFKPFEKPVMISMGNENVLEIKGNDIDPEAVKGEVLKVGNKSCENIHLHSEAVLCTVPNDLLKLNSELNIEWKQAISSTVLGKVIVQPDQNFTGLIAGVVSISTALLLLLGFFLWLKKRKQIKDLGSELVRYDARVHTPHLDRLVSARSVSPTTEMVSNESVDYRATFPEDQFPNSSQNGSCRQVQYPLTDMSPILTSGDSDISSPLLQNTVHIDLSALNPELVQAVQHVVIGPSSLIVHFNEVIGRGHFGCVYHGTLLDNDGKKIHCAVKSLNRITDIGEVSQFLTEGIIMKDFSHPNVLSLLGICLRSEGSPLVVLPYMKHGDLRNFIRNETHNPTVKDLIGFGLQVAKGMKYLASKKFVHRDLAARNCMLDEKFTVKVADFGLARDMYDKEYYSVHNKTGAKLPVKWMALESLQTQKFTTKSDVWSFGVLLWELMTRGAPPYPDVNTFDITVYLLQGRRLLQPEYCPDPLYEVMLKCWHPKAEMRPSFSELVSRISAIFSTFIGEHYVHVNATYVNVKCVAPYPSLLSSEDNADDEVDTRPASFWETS

[4] = molecular target: Hepatocyte growth factor receptor (Homo sapiens) (UniProt P08581); details: at 10 µM
[5] = molecular target: MAP kinase-interacting serine/threonine-protein kinase 2 (Homo sapiens) (UniProt Q9HBH9); details: at 1 µM
Sequence of MAP kinase-interacting serine/threonine-protein kinase 2 (Homo sapiens) (Q9HBH9 whole entry, looked up): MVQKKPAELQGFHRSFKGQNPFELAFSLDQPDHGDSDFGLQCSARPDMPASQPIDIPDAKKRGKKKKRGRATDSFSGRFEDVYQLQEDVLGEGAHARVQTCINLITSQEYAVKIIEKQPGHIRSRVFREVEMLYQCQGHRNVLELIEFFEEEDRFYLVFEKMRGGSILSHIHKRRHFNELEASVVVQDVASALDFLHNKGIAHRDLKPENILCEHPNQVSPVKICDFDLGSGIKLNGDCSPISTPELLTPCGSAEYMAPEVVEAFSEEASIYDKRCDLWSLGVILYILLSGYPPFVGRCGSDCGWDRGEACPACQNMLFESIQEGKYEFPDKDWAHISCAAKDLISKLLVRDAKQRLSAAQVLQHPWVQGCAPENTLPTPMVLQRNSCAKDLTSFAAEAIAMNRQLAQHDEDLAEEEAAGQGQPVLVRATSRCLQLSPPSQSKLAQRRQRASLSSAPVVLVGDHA

[6] = molecular target: MAP kinase-interacting serine/threonine-protein kinase 2 (Homo sapiens) (UniProt Q9HBH9); details: at 10 µM
[7] = molecular target: T2, Muscle, skeletal receptor tyrosine-protein kinase (Homo sapiens) (UniProt O15146); details: at 1 µM
T2 sequence (whole entry): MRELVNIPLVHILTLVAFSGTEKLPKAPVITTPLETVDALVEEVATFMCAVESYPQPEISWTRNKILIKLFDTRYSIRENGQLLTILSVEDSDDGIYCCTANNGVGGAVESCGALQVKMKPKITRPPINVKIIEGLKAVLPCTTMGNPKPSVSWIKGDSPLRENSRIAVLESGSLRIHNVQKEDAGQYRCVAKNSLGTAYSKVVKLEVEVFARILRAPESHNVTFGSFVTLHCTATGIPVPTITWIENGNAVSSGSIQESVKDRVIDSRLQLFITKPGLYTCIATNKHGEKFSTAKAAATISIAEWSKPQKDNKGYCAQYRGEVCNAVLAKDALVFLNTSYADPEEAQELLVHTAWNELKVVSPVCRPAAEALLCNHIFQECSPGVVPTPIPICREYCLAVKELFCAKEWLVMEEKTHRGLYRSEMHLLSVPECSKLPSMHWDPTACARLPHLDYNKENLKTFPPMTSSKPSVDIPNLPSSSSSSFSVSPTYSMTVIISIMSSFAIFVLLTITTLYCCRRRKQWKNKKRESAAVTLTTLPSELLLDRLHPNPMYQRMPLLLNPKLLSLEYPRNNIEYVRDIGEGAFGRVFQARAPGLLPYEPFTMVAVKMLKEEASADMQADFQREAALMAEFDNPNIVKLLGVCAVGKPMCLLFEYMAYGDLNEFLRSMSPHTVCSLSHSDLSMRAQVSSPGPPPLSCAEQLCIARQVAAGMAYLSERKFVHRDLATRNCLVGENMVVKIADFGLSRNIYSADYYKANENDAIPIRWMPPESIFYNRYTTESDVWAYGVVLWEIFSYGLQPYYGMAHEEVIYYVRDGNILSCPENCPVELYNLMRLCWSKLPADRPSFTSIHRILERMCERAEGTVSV

[8] = molecular target: T2, Muscle, skeletal receptor tyrosine-protein kinase (Homo sapiens); details: at 10 µM
[9] = molecular target: T3, Serine/threonine-protein kinase Nek11 (Homo sapiens) (UniProt Q8NG66); details: at 1 µM
T3 sequence (whole entry): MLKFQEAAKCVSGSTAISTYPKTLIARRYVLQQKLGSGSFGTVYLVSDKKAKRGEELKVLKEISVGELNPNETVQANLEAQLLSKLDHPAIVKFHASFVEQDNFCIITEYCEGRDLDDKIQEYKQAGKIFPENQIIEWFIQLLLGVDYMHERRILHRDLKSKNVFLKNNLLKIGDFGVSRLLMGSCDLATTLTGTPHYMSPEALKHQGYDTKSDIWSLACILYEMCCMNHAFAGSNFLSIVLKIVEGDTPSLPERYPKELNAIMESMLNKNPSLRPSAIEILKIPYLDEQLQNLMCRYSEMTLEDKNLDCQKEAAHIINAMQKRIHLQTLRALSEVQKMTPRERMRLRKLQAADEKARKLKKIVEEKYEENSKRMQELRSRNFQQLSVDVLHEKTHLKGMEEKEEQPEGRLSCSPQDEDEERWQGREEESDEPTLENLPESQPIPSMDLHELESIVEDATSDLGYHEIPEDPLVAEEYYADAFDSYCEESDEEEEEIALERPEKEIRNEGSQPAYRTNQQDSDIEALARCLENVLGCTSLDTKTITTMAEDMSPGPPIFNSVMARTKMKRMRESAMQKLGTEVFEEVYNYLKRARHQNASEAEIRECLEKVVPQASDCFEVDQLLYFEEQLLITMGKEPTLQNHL

[10] = molecular target: T3, Serine/threonine-protein kinase Nek11 (Homo sapiens); details: at 10 µM

SMILES | residual activity [1] | residual activity [2] | residual activity [3] | residual activity [4] | residual activity [5] | residual activity [6] | residual activity [7] | residual activity [8] | residual activity [9] | residual activity [10]
O=[N+]([O-])/C=C/c1ccc2c(c1)OCO2 | 106% | 108% | 111% | 96% | 116% | 105% | 127% | 114% | 90% | 106%
c1cc(-c2cnn3cc(-c4ccc(OCCN5CCCCC5)cc4)cnc23)ccn1 | 33% | 3% |  |  | 56% | 24% | 18% | 1% |  | 
CCn1cnc2c(Nc3cccc(Cl)c3)nc(N[C@@H]3CCCC[C@@H]3N)nc21 | 8% | -1% |  | 72% | 97% | 70% | 61% | 13% | 68% | 55%
CCc1nc(-c2ccc(OC)cc2)[nH]c1-c1ccncc1 |  |  |  |  | 105% | 59% | 117% | 76% | 62% | 72%
COc1ccc2c(c[n+](C)c3c4cc5c(cc4ccc23)OCO5)c1OC |  |  | 94% | 85% |  | 82% |  | 95% |  | 
COc1ccc2c(c1)/C(=C/c1cnc[nH]1)C(=O)N2 |  |  |  | 42% |  | 40% | 80% | 27% |  | 
C[S+]([O-])c1ccc(-c2nc(-c3ccc(F)cc3)c(-c3ccncc3)[nH]2)cc1 (centres undefined) | 117% | 105% | 123% | 68% | 103% | 87% | 143% | 95% | 90% | 
COc1cc(OC)c(/C=C2\C(=O)Nc3ccccc32)c(OC)c1 | 95% | 93% | 103% | 94% | 99% | 96% | 88% | 78% | 43% | 61%
CC(C)[C@H](CO)Nc1nc(Nc2cccc(Cl)c2)c2ncn(C(C)C)c2n1 | 26% | 0% | 83% | 73% |  | 98% | 48% | 5% | 59% | 38%
N/C(=N\[N+](=O)[O-])N/N=C\c1ccc(-c2cccc([N+](=O)[O-])c2)o1 |  |  |  |  |  |  | 93% | 91% | 73% | 72%
O=C1Nc2ccc3ncsc3c2/C1=C/c1c[nH]cn1 | 6% | 2% | 18% | 4% | 9% | 4% | 53% | 11% | 50% | 13%
O=C1c2ccccc2-c2nc3nnnn3nc21 | 124% | 103% | 127% | 133% | 100% | 75% | 131% | 105% |  | 
COC(=O)[C@@]1(O)C[C@H]2O[C@]1(C)n1c3ccccc3c3c4c(c5c6ccccc6n2c5c31)C(=O)NC4 | 2% | 0% | 6% | 13% | 0% | 0% | 18% | 2% | 34% | 9%
O=c1[nH]c2ccccc2n1C1CCN(Cc2ccc(-c3nc4cc5[nH]cnc5cc4nc3-c3ccccc3)cc2)CC1 | 112% | 51% | 93% | 88% | 97% | 67% | 105% | 84% | 75% | 88%
O=C1NC(=O)c2c1c1c3ccccc3n3c1c1c2c2ccccc2n1C1CCC3O1 | 34% | 11% |  |  | 97% | 95% |  |  | 91% | 87%
COc1cc2ncnc(Nc3ccc(OCc4ccccc4)cc3)c2cc1OC | 64% | 49% | 87% | 87% | 90% | 68% | 118% | 77% | 99% | 101%
CC(C)(C)c1cc(C=C(C#N)C#N)cc(Br)c1O | 116% |  |  |  |  |  | 121% | 72% |  | 109%
